# Laboratory results reported in PMC5540273 (PLoS ONE, 2017).
# Legend:
# Conditions in all cases: concentration: 1 μM, replicates: in singlicate; n = 1
# MEK5 = tested on: T1, MEK5
# T1 construct: gene MAP2K5
# MEK6 = tested on: T2, MEK6
# T2 construct: gene MAP2K6
# MELK = tested on: MELK
# MERTK = tested on: MERTK
# MET = tested on: MET
# MINK = tested on: T3, MINK
# T3 construct: gene MINK1
# MKK7 = tested on: MKK7
# MKNK1 = tested on: MKNK1
# MKNK2 = tested on: MKNK2
# MLCK = tested on: T4, MLCK
# T4 construct: gene MYLK3
# MLK1 = tested on: T5, MLK1
# T5 construct: gene MAP3K9
# MLK2 = tested on: MLK2
# MLK3 = tested on: MLK3
# MRCKA = tested on: MRCKA
# MRCKB = tested on: T6, MRCKB
# T6 construct: gene CDC42BPB
# MST1R = tested on: MST1R
# MST1 = tested on: T7, MST1
# T7 construct: gene STK4
# MST2 = tested on: T8, MST2
# T8 construct: gene STK3
# MST3 = tested on: T9, MST3
# T9 construct: gene STK24
# MST4 = tested on: MST4
# 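Also: KINOMEscan kinase panel screen.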
SMILES,%Inh (MEK5) [%],%Inh (MEK6) [%],%Inh (MELK) [%],%Inh (MERTK) [%],%Inh (MET) [%],%Inh (MINK) [%],%Inh (MKK7) [%],%Inh (MKNK1) [%],%Inh (MKNK2) [%],%Inh (MLCK) [%],%Inh (MLK1) [%],%Inh (MLK2) [%],%Inh (MLK3) [%],%Inh (MRCKA) [%],%Inh (MRCKB) [%],%Inh (MST1R) [%],%Inh (MST1) [%],%Inh (MST2) [%],%Inh (MST3) [%],%Inh (MST4) [%]
CSc1cccc2c(-c3ccncn3)c(-c3ccc(F)cc3)nn12 [GW514786],15,0,20,39,23,5,0,14,1,0,14,19,12,25,14,18,5,14,5,6
COC(=O)Nc1nc2cc(Oc3ccc(NC(=O)Nc4cc(C(F)(F)F)ccc4F)cn3)ccc2[nH]1.Cl.Cl [GW681170],51,0,6,95.7,73,18,0,36,88,0,12,0,10,16,0,17,0,0,0,0
c1ccc(-c2n[nH]cc2Nc2ccnc3ccccc23)nc1 [GW694077],31,8,21,0,100,61,0,13,85,2,11,0,0,18,0,12,0,0,0,0
FC(F)(F)c1ccc(/C=C/c2cncnc2Nc2ccc3[nH]c(Cc4ccccc4)nc3c2)cc1 [GW709199],32,0,0,4,16,1,0,0,0,0,19,11,1,31,26,0,2,0,0,0
Cn1cc(-c2[nH]c3cc(NC(=O)[C@H](N)C4CCCCC4)cc4c3c2C=NNC4=O)cn1,100,3,60,95.1,5,96.5,0,100,100,84,88,69,83,0,0,15,27,99.1,55,97.5
COc1ccc(Nc2nccc(N3CCC(NC(=O)Nc4cccc(OC)c4)C3)n2)cc1 (stereo not shown) [GSK1379742],46,0,7,19,0,0,0,3,0,0,0,0,25,11,0,9,0,31,0,0
COc1cccc(C2=C(Nc3ccc(Cl)c(C(=O)O)c3)C(=O)NC2=O)c1 [SB-390769],18,0,7,0,8,100,18,4,5,100,4,0,0,12,0,100,25,51,0,96.3
Cc1ccc(C(=O)Nc2ccc(Nc3ccnc4cc(-c5nccs5)ccc34)cc2O)cc1.Cl [GW494702],99.9,0,1,24,0,47,0,22,8,12,0,0,0,1,0,34,0,5,3,0
Cl.Cl.NCC(NCc1ccc(-c2ccnc3[nH]ccc23)s1)c1ccccc1 (stereo not shown) [GSK1321565],43,4,64,74,0,51,0,2,65,6,0,0,7,23,64,12,0,48,0,0
COc1cc2c(cc1OCCN1CCNCC1)ncc1c3ccc(C#N)cc3[nH]c21,99.6,0,35,0,5,86,12,100,99,97.5,0,0,0,6,0,9,0,60,12,28
CN(C)S(=O)(=O)c1cc(-c2ccc3nccc(-c4cccc(S(N)(=O)=O)c4)c3c2)cnc1N [GSK1669921],56,0,0,33,0,19,0,0,4,0,0,22,0,0,0,32,20,2,5,6
O=C(Nc1n[nH]c2cc(-c3ccoc3)ccc12)C1CC1 [SB-738481],45,0,0,0,0,44,0,0,15,34,0,0,6,1,0,0,0,25,0,0
COc1cccc(-c2ccc3c(NC(=O)C4CC4)n[nH]c3n2)c1 [SB-710903],61,0,0,38,28,76,0,32,21,47,19,0,0,21,0,29,3,0,0,0
CN(C)Cc1ccc(-c2ccc3c(Nc4ccc(Oc5ccccn5)cc4)ccnc3c2)o1 [GW567148],100,0,0,38,12,36,0,0,38,0,0,0,1,0,0,41,14,0,0,0
O=C(Nc1ccccc1F)NC1CCN(c2ccnc(Nc3ccc(F)cc3)n2)CC1 [GSK1379800],13,0,15,0,0,0,17,0,0,0,0,0,0,35,0,33,1,2,0,5
NCCCC(NC(=O)c1cc(Br)c(-c2ccnc3[nH]ccc23)s1)c1ccccc1.O=C(O)C(F)(F)F.O=C(O)C(F)(F)F (stereo not shown) [GSK1287544],7,0,54,55,6,27,16,0,83,47,0,15,0,63,98.8,17,0,0,0,11
CCCCc1nn2ncccc2c1-c1ccnc(Nc2ccc(N3CCN(C)CC3)cc2)n1 [GW684941],98.9,0,0,56,8,43,0,9,64,0,0,5,0,19,17,45,0,0,1,0
Cl.Cl.NCC(C(=O)Nc1cc(Br)c(-c2ccnc3[nH]ccc23)s1)c1ccccc1 (stereo not shown) [GSK1269851],20,0,45,19,0,8,0,13,99.1,98.7,0,18,11,0,25,47,0,7,0,11

SMILES,%Inh (MEK5) [%],%Inh (MEK6) [%],%Inh (MELK) [%],%Inh (MERTK) [%],%Inh (MET) [%],%Inh (MINK) [%],%Inh (MKK7) [%],%Inh (MKNK1) [%],%Inh (MKNK2) [%],%Inh (MLCK) [%],%Inh (MLK1) [%],%Inh (MLK2) [%],%Inh (MLK3) [%],%Inh (MRCKA) [%],%Inh (MRCKB) [%],%Inh (MST1R) [%],%Inh (MST1) [%],%Inh (MST2) [%],%Inh (MST3) [%],%Inh (MST4) [%]
O=C(NC1CCN(c2ccnc(Nc3ccc(F)cc3)n2)C1)c1cc2ccccc2s1 (stereo not shown) [GSK1379716],8,1,0,38,0,0,0,3,7,8,0,0,29,10,5,34,9,0,0,0
Cc1cccc(Nc2nc(N[C@H]3CCNC3)ncc2C(N)=O)c1.Cl [GSK2197149],99.8,50,20,37,0,76,4,0,51,24,92.9,4,86,0,0,0,43,0,31,36
Nc1ncc(-c2ccc3nccc(-c4ccncc4)c3c2)cc1S(=O)(=O)N1CCOCC1 [GSK1627798],15,0,0,12,0,10,5,0,3,0,6,0,0,0,0,11,7,0,4,0
Cc1cccc(NC(=O)Nc2ccc(Oc3ncnc4ccn(C)c34)cc2)c1,25,0,0,9,19,3,0,3,88,0,2,0,0,0,0,7,14,0,0,0
Cc1ccc(C(=O)N2CC[C@@H](O)C2)cc1-n1c(C)cc(OCc2ccc(F)cc2F)c(Br)c1=O,0,0,0,0,0,0,0,0,0,0,0,5,0,0,0,3,0,5,5,0
COC(=O)Nc1nc2ccc(Oc3ccc(NC(=O)Nc4cc(C(F)(F)F)ccc4F)cc3)cc2n1C.Cl [GW692089],15,0,0,94.2,62,20,0,75,90.2,34,0,0,19,0,0,14,0,0,3,0
Fc1ccc(-c2ncn(C3CCNCC3)c2-c2ccnc(Oc3ccc(-c4ccccc4)cc3)n2)cc1 [SB-245391],17,29,27,0,50,30,11,0,10,0,52,46,0,26,59,0,27,30,14,31
c1ccc(Oc2ccc(Nc3ccnc4cc(-c5ccc(CNCCN6CCOCC6)o5)ccc34)cc2)nc1 [GW567145],100,0,0,9,0,37,0,0,19,10,0,0,0,0,0,16,0,0,11,0
O=C(Nc1n[nH]c2nc(-c3ccc(O)cc3)ccc12)C1CC1 [SB-710363],81,0,46,8,0,72,0,43,54,57,0,0,0,0,0,0,0,0,0,9
COc1cccc(NC(=O)NC2CCN(c3ccnc(Nc4cc(OC)c(OC)c(OC)c4)n3)C2)c1 (stereo not shown) [GSK1379763],99.9,0,0,15,0,0,0,36,65,0,48,0,38,11,60,31,0,3,0,0
COc1ccc(Nc2nccc(NCCNC(=O)c3cc4ccccc4s3)n2)cc1 [GSK1379896],33,0,0,24,0,2,0,0,0,0,0,0,14,21,6,40,0,24,0,0
CCc1ccc(-c2ccc3c(c2)-c2c(cnn2C)S(=O)(=O)N3C)cc1,0,0,0,0,26,0,0,0,0,1,7,0,0,0,0,31,0,0,0,0
O=C(Nc1cccc(-c2nn3ncccc3c2-c2ccnc(Nc3ccccc3)n2)c1)c1c(F)cccc1F [GSK198271],99.9,59,0,79,43,23,27,11,7,8,0,0,11,69,88,15,47,100,12,0
Nc1ncc(-c2cccnc2)c2scc(-c3ccc4c(c3)CCN4C(=O)Cc3ccccc3)c12 [GSK683281],99.7,0,100,69,33,41,30,5,15,14,10,11,7,23,79,78,95.8,36,8,13
CC(=O)N1CCN(c2ccc(Nc3nccc(-c4sc(C(C)C)nc4-c4cccc(NS(=O)(=O)c5cccc(Cl)c5)c4)n3)cn2)CC1 [GSK1660437],99.8,0,57,44,0,18,0,7,51,0,33,33,46,0,0,15,4,0,6,1
Nc1ncnc2c1nc(-c1ccccc1)n2-c1ccccc1 [SKF-97293],32,27,0,0,10,16,38,0,18,23,16,2,0,0,0,18,21,20,0,24
CCS(=O)(=O)c1ccc(OC)c(Nc2nccc(-c3c(-c4cccc(NC(=O)c5c(F)cccc5F)c4)nn4ncccc34)n2)c1 [GSK326180],99.6,0,0,9,2,0,14,3,12,0,0,0,0,24,11,0,21,28,0,0
